# Pf growth 48h – inhibits P. falciparum growth in the first generation, 48 h. P. falciparum luciferase growth in erythrocytes, 48 h. Potency, µM (series often up to 28.7 µM), without a hit: at the top dose activity change, negative = inhibition, usual class: inhibitors. hit rate 5.9% among 310,000; note: potency is the fitted concentration of half-maximal effect; % is set by controls: 0 for no effect and ±100 for the full control effect
#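 Parasite viability was followed by luminescence of a genomically integrated firefly luciferase. Cultures held 0.1% parasitemia at 2% hematocrit (final), incubated under 5% CO2 at 37 C.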
# Shiga inhibitor – inhibitors of Shiga toxin in Vero cells; Vero cells, Shiga toxin protein synthesis inhibition reporter; inhibition, % at 38.7 µM; hit rate 9.2% among 290,000; AID 2315; in the data active = inhibition mostly above about 28%, no sharp cut-off; inactive = mostly below about 43%; note: 0% is about no effect
# SARS PLP yeast – inhibitors of SARS-CoV papain-like protease in yeast; hit rate 0.19% among 330,000; Potency, µM (highest dose often 32.9 µM), for the others: at the highest dose activity, positive = growth rescue, hits mostly activators; S. cerevisiae expressing SARS-CoV PLpro, growth rescue; calls by dose curve; note: potency is the fitted concentration of half-maximal effect; 0% is about no effect; nearly all actives have a fitted effect of over 55% in size
# CHX counter – affects cycloheximide protein synthesis inhibition readout, counter-screen. cell reporter, cycloheximide protein synthesis inhibition counterscreen. max response, %. hit rate 12% among 300,000; in the data active = max response mostly above about 13%, no sharp cut-off; inactive = mostly below about 14%; note: read at 38.3 µM for the half of the compounds with a filed dose; 0% is about no effect
# Pf growth 96h – inhibits malaria parasite growth, 96 h. P. falciparum luciferase reporter growth, 96 h. Potency, µM (titrated, usually from 28.7 µM), inactives show top-dose activity change, negative = inhibition, most hits filed as inhibitors. hit rate 6.9% among 320,000. AID 504834; note: potency is the fitted concentration of half-maximal effect; % is set by controls: 0 for no effect and ±100 for the full control effect
#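 P. falciparum expressing integrated firefly luciferase grown in erythrocytes (2% hematocrit, 0.05% parasitemia final) with compounds for 96 hours at 37 C, 5% CO2. Growth inhibition read as loss of luminescence after adding luciferase detection reagent.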
# NS1 function inh – inhibitors of influenza NS1 protein function; Potency, µM (titrated, usually from 46.1 µM), for inactives: top-dose activity, positive = more growth; hit rate 0.4% among 270,000; calls by dose curve; note: potency is the fitted concentration of half-maximal effect; actives are rising curves; nearly all actives have a fitted effect of over 50% in size
#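 Recovery from NS1-induced slow growth read by OD600 in budding yeast switched to galactose assay medium (pH 6.0, -URA) at 1:100 dilution. Compound 23 nl per well; the matching strain lacking NS1 serves as control.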
# * marks the source's active call; other numbers are inactive results; ? = inconclusive; . = no result shown; + = active, no number. An excerpt weighted towards active compounds, which were near 21% of everything screened. Unless noted, calls come from the whole dose curve; as a rule, active = well fitted inhibition curve with a large enough effect; inconclusive = small, poorly fitted or top-dose-only effect, or another doubt; inactive = no such curve, though single readings can be large or run the other way.
SMILES,Pf growth 48h,Shiga inhibitor,SARS PLP yeast,CHX counter,Pf growth 96h,NS1 function inh
O=C(C[C@@H]1C/C=C\C[C@H](Cc2ccc(F)cc2)C(=O)OC[C@@H](c2ccccc2)NC1=O)NCCO,.,.,-2%,.,.,.
CSc1ccccc1NC(=O)c1ccco1,.,2,-3%,-2,?,-6%
COc1ccc2[nH]cc(CCNC(=O)c3ccccc3Cl)c2c1,38%,23,-2%,2,12%,-1%
COc1cc2c(cc1OC)CN(C(=O)CN1C(=O)c3ccc([N+](=O)[O-])cc3C1=O)CC2,1%,.,0%,.,83%,.
CCCCN1C(=O)c2ccc(C(=O)OCC(=O)N3CCN(c4ccccc4)CC3)cc2C1=O,-3%,.,2%,.,13%,.
COc1ccc(C(=O)N/N=C/c2sc(N3CCOCC3)nc2-c2ccccc2)cc1OC,?,-17,-1%,-2,?,-6%
CCOc1ccccc1-n1c(CNc2ccc(F)cc2)nnc1SCC(=O)NCc1ccco1,12µM*,29,-11%,22*,5%,23%
COC(=O)c1ccc(NC(=O)c2cccnc2)cc1,43%,.,-1%,-2,167%,-5%
Cc1cccc(C)c1NC(=O)CN1C(=O)NC(C)(CCc2ccccc2)C1=O (centres undefined),-7%,-2,2%,1,0%,-1%
O=C(Nc1ccc(F)cc1)c1cccnc1Oc1ccccc1,.,-3,9%,-2,18%,1%
COc1cc(OC)c(NC(=O)CCc2nc(-c3ccc(C)cc3)no2)cc1Cl,-2%,39,3%,5,?,?
CCCC1S/C(=N/N=C/c2ccc(OC)cc2)N(Cc2ccccc2)C1=O (centres undefined),?,28,1%,8,.,-4%
CCC(C)(C(=O)Nc1c(C)cccc1C)N(C)C(=O)c1ccc2ccccc2n1 (centres undefined),2%,20,-1%,-3,9%,-3%
O=C(O)CCn1cc(/C=C2/NC(=S)N(c3ccccc3)C2=O)c(-c2ccccc2)n1,-14%,-6,11%,-2,3.7µM*,29%
Cc1ccc(C)c(S(=O)(=O)NC(C)C(=O)Nc2ccc(-c3nc4ccccc4s3)cc2)c1 (centres undefined),130%,83*,-14%,53*,71%,-5%
CSc1nc(NCC(C)C)c2c3c(sc2n1)CN(C)CC3,?,-10,0%,0,3.3µM*,4%
CSc1ccccc1OCc1cc(C(=O)N2CCC(Oc3cccnc3)CC2)no1,13µM*,95*,.,42*,?,-58%
Cc1cc(N2CCC(C)CC2)n2nc(C)c(-c3ccccc3)c2n1,13%,-10,8%,-1,2%,3%
CC1CN(CCCCOc2ccc(F)cc2)CC(C)O1 (centres undefined),0%,11,0%,-7,-3%,-3%
O=c1[nH]nc(SCCS(=O)(=O)c2ccc(F)cc2)n1-c1ccccc1,?,-11,0%,12*,-23%,4%
CCN1C(=O)[C@H]2[C@@H](c3ccc(-c4ccccc4)cc3)N[C@@](C)(C(=O)OC)[C@H]2C1=O,9.3µM*,.,2%,.,?,.
COc1ccc(CN2CCN(CCC(C)C)C(CCO)C2)cc1Cn1cncn1 (centres undefined),9%,-7,-1%,9,?,-1%
COc1ccc(NS(=O)(=O)c2cccc(C(=O)NCC(c3ccco3)N3CCCC3)c2)cc1 (centres undefined),?,.,0%,.,15µM*,.
COc1ccc2c(c1)C(=O)/C(=C/C=C/c1ccccc1)CC2,?,+,3%,21*,2.3µM*,-13%
COCCn1c(-c2ccco2)csc1=Nc1cccnc1,?,-7,-1%,-8,.,6%
SMILES,Pf growth 48h,Shiga inhibitor,SARS PLP yeast,CHX counter,Pf growth 96h,NS1 function inh
COc1ncccc1-c1nnn(-c2ccc(Cl)c(Cl)c2)n1,172%,-6,-1%,18*,246%,-5%
COc1cc(C(CC(=O)Nc2ncccc2C)N2Cc3ccccc3C2=O)cc(OC)c1OC (centres undefined),-23%,-7,-3%,2,25%,-1%
Cc1cccc(C(=O)N2CCC(=O)N([C@H](COCc3ccccc3)Cc3ccccc3)CC2)c1,.,-4,.,-2,.,.
CSc1ccc(CN2CCN(CCC(C)C)C(CCO)C2)cc1 (centres undefined),?,-2,2%,-2,1%,-6%
O=C(Nc1cccc([N+](=O)[O-])c1)Nc1cccs1,?,37,-7%,32*,-7%,.
CCCC(=O)NCc1nc2ccccc2n1C,10%,-7,1%,-4,2%,-10%
CC1(c2ccccc2Cl)NC(=O)N(CC(=O)c2ccc3c(c2)OCO3)C1=O (centres undefined),?,.,-1%,.,2%,.
Cc1c(-c2nc(-c3ccc(C(F)(F)F)cc3)no2)n(C)oc1=O,175%,129*,0%,70*,126%,1%
O=C(N/N=C\c1ccc(Oc2ccccc2)cc1)c1csnn1,67%,97*,2%,47*,-12%,.
O=C(NCc1nnc2c(C(F)(F)F)cc(Cl)cn12)c1ccco1,17%,26,0%,-3,6%,-3%
N#CCCN1CCN(C(CNS(=O)(=O)c2ccc(Cl)cc2)c2ccccc2)CC1 (centres undefined),-18%,17,-2%,-3,5.2µM*,-13%
Cc1cc(/C(N)=N/OC(=O)Nc2ccc(Cl)cc2)no1,61%,55*,2%,27*,0%,1%
Cc1cccc(OCC(=O)Nc2cccc(O)c2)c1,224%,+,1%,30*,?,-10%
O=C(Nn1cnnc1)C1Cc2ccccc2CN1S(=O)(=O)c1ccc(F)cc1 (centres undefined),16%,6,2%,3,8.3µM*,9%
O=C1NC(=S)N/C1=C/c1cccnc1,1%,-5,2%,-6,?,-35%
Cc1noc(C)c1-c1ccc2ncnc(NCc3ccc(-c4ccccc4)cc3)c2c1,.,48*,.,38*,.,.
CCN1CCCc2cc(CN(CCN3CCOCC3)C(=S)Nc3ccc(OC)c(OC)c3)ccc21,5%,-19,-1%,-3,?,.

# Source: PubChem
